{"source": "PubChem BioAssay (EPA / NIEHS)", "note": "Several values for one entry are separate records, joined by “and”; a condition that tells them apart may be missing. Equal values may be shown once. A structure can be active in one record and inactive in another. Activity calls are given as the source filed them. Rule for the calls: active = hit-call score of the fitted dose curve at least 0.9, where 1 is the maximum; inactive = score below 0.9.", "data": [{"read-out": "Matrix Metallopeptidase 1 (MMP1), MMP1 (gene 4312)", "test": "BSK_BF4T_MMP1: BioMAP Diversity Plus: BF4T Assay for Matrix Metallopeptidase 1 (MMP1) Biomarker Activity (AID 2284270)", "conditions": "primary human bronchial epithelial cells with fibroblasts", "summary_of_the_method": "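Co-culture of human bronchial epithelial cells and dermal fibroblasts; MMP-1 levels measured by ELISA 24 hours after chemical dosing, relative to DMSO. Cytotoxicity checked in parallel cultures by SRB total-protein staining.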", "values": [{"smiles": "FC(F)(F)C(F)(F)C(F)(F)CC1CO1", "note": "(configuration not stated)", "outcome": "inactive"}, {"smiles": "OCC(F)(F)C(F)(F)C(F)(F)C(F)(F)C(F)(F)C(F)(F)C(F)(F)C(F)(F)CO", "outcome": "inactive"}, {"smiles": "FC(F)(F)C(F)(F)C(F)(F)C(F)(F)C(F)(F)C(F)(F)C(F)(F)CCI", "outcome": "inactive"}, {"smiles": "NC(O)(C(F)(F)F)C(F)(F)F", "outcome": "inactive"}, {"smiles": "OCCCCC(F)(F)C(F)(F)C(F)(F)C(F)(F)F", "outcome": "inactive"}, {"smiles": "O=C(F)C1(F)C(F)(F)C(F)(F)C(F)(F)C(F)(F)C1(F)F", "outcome": "inactive"}, {"smiles": "OC(O)C(F)(F)C(F)(F)F", "outcome": "inactive"}, {"smiles": "CN(C(=O)C(F)(F)C(F)(F)C(F)(F)F)[Si](C)(C)C", "outcome": "inactive"}, {"smiles": "OCCCC(F)(F)C(F)(F)C(F)(F)C(F)(F)C(F)(F)C(F)(F)C(F)(F)C(F)(F)F", "AC50": "49 µM (active) and 45.1 µM (active)"}, {"smiles": "O=C(O)CCC(F)(F)C(F)(F)C(F)(F)F", "outcome": "inactive"}, {"smiles": "NC(=O)C(F)(F)C(F)(F)C(F)(F)C(F)(F)C(N)=O", "outcome": "inactive"}, {"smiles": "NC(=O)C(F)(F)C(F)(F)C(F)(F)F", "outcome": "inactive"}]}, {"read-out": "Matrix Metallopeptidase 3 (MMP3), MMP3 (gene 4314)", "test": "BSK_BF4T_MMP3: BioMAP Diversity Plus: BF4T Assay for Matrix Metallopeptidase 3 (MMP3) Biomarker Activity (AID 2284271)", "conditions": "primary human bronchial epithelial cells with fibroblasts", "summary_of_the_method": "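Co-culture of human bronchial epithelial cells and dermal fibroblasts dosed 24 h; MMP-3 measured by ELISA, positive-direction fit versus DMSO. Cytotoxicity tracked by SRB total-protein staining (560 nm) in parallel cultures.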", "values": [{"smiles": "FC(F)(F)C(F)(F)C(F)(F)CC1CO1", "note": "(configuration not stated)", "outcome": "inactive"}, {"smiles": "OCC(F)(F)C(F)(F)C(F)(F)C(F)(F)C(F)(F)C(F)(F)C(F)(F)C(F)(F)CO", "AC50": "19.3 µM (active)", "outcome": "inactive"}, {"smiles": "FC(F)(F)C(F)(F)C(F)(F)C(F)(F)C(F)(F)C(F)(F)C(F)(F)CCI", "outcome": "inactive"}, {"smiles": "NC(O)(C(F)(F)F)C(F)(F)F", "outcome": "inactive"}, {"smiles": "OCCCCC(F)(F)C(F)(F)C(F)(F)C(F)(F)F", "outcome": "inactive"}, {"smiles": "O=C(F)C1(F)C(F)(F)C(F)(F)C(F)(F)C(F)(F)C1(F)F", "outcome": "inactive"}, {"smiles": "OC(O)C(F)(F)C(F)(F)F", "outcome": "inactive"}, {"smiles": "CN(C(=O)C(F)(F)C(F)(F)C(F)(F)F)[Si](C)(C)C", "outcome": "inactive"}, {"smiles": "OCCCC(F)(F)C(F)(F)C(F)(F)C(F)(F)C(F)(F)C(F)(F)C(F)(F)C(F)(F)F", "AC50": "40.1 µM (active) and 40.6 µM (active)"}, {"smiles": "O=C(O)CCC(F)(F)C(F)(F)C(F)(F)F", "outcome": "inactive"}, {"smiles": "NC(=O)C(F)(F)C(F)(F)C(F)(F)C(F)(F)C(N)=O", "outcome": "inactive"}, {"smiles": "NC(=O)C(F)(F)C(F)(F)C(F)(F)F", "outcome": "inactive"}]}, {"read-out": "Tissue plasminogen activator (tPA), PLAT (gene 5327)", "test": "BSK_BF4T_tPA: BioMAP Diversity Plus: BF4T Assay for Tissue plasminogen activator (tPA) Biomarker Activity (AID 2284272)", "conditions": "primary human bronchial epithelial cells with fibroblasts", "summary_of_the_method": "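tPA level quantified by ELISA at 24 h post-treatment in bronchial epithelial/dermal fibroblast co-cultures, gain of signal scored against DMSO baseline. Parallel cultures stained with 0.1% SRB (560 nm) to flag overt cytotoxicity.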", "values": [{"smiles": "FC(F)(F)C(F)(F)C(F)(F)CC1CO1", "note": "(configuration not stated)", "outcome": "inactive"}, {"smiles": "OCC(F)(F)C(F)(F)C(F)(F)C(F)(F)C(F)(F)C(F)(F)C(F)(F)C(F)(F)CO", "AC50": "9.85 µM (active) and 12.6 µM (active)"}, {"smiles": "FC(F)(F)C(F)(F)C(F)(F)C(F)(F)C(F)(F)C(F)(F)C(F)(F)CCI", "outcome": "inactive"}, {"smiles": "NC(O)(C(F)(F)F)C(F)(F)F", "outcome": "inactive"}, {"smiles": "OCCCCC(F)(F)C(F)(F)C(F)(F)C(F)(F)F", "outcome": "inactive"}, {"smiles": "O=C(F)C1(F)C(F)(F)C(F)(F)C(F)(F)C(F)(F)C1(F)F", "outcome": "inactive"}, {"smiles": "OC(O)C(F)(F)C(F)(F)F", "outcome": "inactive"}, {"smiles": "CN(C(=O)C(F)(F)C(F)(F)C(F)(F)F)[Si](C)(C)C", "outcome": "inactive"}, {"smiles": "OCCCC(F)(F)C(F)(F)C(F)(F)C(F)(F)C(F)(F)C(F)(F)C(F)(F)C(F)(F)F", "AC50": "22.1 µM (active) and 21 µM (active)"}, {"smiles": "O=C(O)CCC(F)(F)C(F)(F)C(F)(F)F", "outcome": "inactive"}, {"smiles": "NC(=O)C(F)(F)C(F)(F)C(F)(F)C(F)(F)C(N)=O", "outcome": "inactive"}, {"smiles": "NC(=O)C(F)(F)C(F)(F)C(F)(F)F", "outcome": "inactive"}]}]}
